Read-out in assay [1]: Transforming growth factor beta 1 (TGFb1), TGFB1 (gene 7040)
As to the kind of experiment: BSK_KF3CT_TGFb1: BioMAP Diversity Plus: KF3CT Assay for Transforming growth factor beta 1 (TGFb1) Biomarker Activity (AID 2283072). Conditions: primary human keratinocytes with fibroblasts; actives raise or lower the signal. The gist of the method: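 Human keratinocyte/foreskin fibroblast co-culture; TGF-b1 measured by ELISA 24 h after dosing, fitted bidirectionally versus DMSO. Cytotoxicity checked in parallel cultures by total protein (SRB staining, 560 nm).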

Read-out in assay [2]: Matrix Metallopeptidase 9 (MMP9), MMP9 (gene 4318)
As to the kind of experiment: BSK_KF3CT_MMP9: BioMAP Diversity Plus: KF3CT Assay for Matrix Metallopeptidase 9 (MMP9) Biomarker Activity (AID 2283074). As to conditions: primary human keratinocytes with fibroblasts; actives raise or lower the signal. The gist of the method: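 Human keratinocyte and foreskin fibroblast co-culture exposed to chemicals for 24 h; MMP9 biomarker measured by ELISA, bidirectional fitting relative to DMSO; cytotoxicity tracked by SRB total protein staining in parallel cultures.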

Read-out in assay [3]: urokinase plasminogen activator (uPA), PLAU (gene 5328)
As to the kind of experiment: BSK_KF3CT_uPA: BioMAP Diversity Plus: KF3CT Assay for urokinase plasminogen activator (uPA) Biomarker Activity (AID 2283075). As to conditions: primary human keratinocytes with fibroblasts; actives raise or lower the signal. The gist of the method: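 Primary human keratinocyte/foreskin fibroblast co-culture exposed to chemical; uPA measured by ELISA at 24 h. Bidirectional fit versus DMSO, with parallel SRB total-protein staining for cytotoxicity.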

Read-out in assay [4]: CD40, CD40 (gene 958)
As to the kind of experiment: BSK_LPS_CD40: BioMAP Diversity Plus: LPS Assay for CD40 Biomarker Activity (AID 2283076). As to conditions: primary human HUVEC with PBMC; actives raise or lower the signal. The gist of the method:
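ELISA readout of CD40 in HUVEC/PBMC co-culture (BSK_LPS system), 24 h post-dosing; bidirectional curve fit, DMSO baseline; parallel SRB total-protein staining for cytotoxicity.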

Read-out in assay [5]: E-selectin (Homo sapiens) (UniProt P16581)
As to the kind of experiment: BSK_LPS_Eselectin: BioMAP Diversity Plus: LPS Assay for Eselectin Biomarker Activity (AID 2283077). Conditions: primary human HUVEC with PBMC; actives raise or lower the signal. The essentials: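 ELISA readout of E-selectin, 24 h post-dose, HUVEC + PBMC co-culture (LPS system). Gain or loss of signal vs DMSO baseline, bidirectional fit.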

A short description of assay [6]: BSK_LPS_SRB: Viability Assessment in the BioMAP Diversity Plus: LPS Assay (AID 2283079).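 Also: total protein by sulforhodamine B absorbance as a cytotoxicity measure; measured one day after compound addition; fitted in both directions against DMSO so loss or gain of signal counts.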 As to conditions: primary human HUVEC with PBMC. The gist of the method:
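HUVEC + PBMC co-culture, LPS-stimulated; compound 24 h. 10% TCA fix, 0.1% SRB stain, A560. Bidirectional fit vs DMSO.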

Read-out in assay [7]: Interleukin-1 alpha (IL1a), IL1A (gene 3552)
As to the kind of experiment: BSK_LPS_IL1a: BioMAP Diversity Plus: LPS Assay for Interleukin-1 alpha (IL1a) Biomarker Activity (AID 2283080). Conditions: primary human HUVEC with PBMC; actives raise or lower the signal. The gist of the method: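 HUVEC/PBMC co-culture, LPS system; 24 h after dosing; IL-1a by ELISA; gain or loss of signal fitted bidirectionally vs DMSO baseline.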

Read-out in assay [8]: Monocyte Chemoattractant Protein-1 (MCP1), CCL2 (gene 6347)
The assay can be described thus: BSK_LPS_MCP1: BioMAP Diversity Plus: LPS Assay for Monocyte Chemoattractant Protein-1 (MCP1) Biomarker Activity (AID 2283081). Conditions: primary human HUVEC with PBMC; actives raise or lower the signal. The essentials: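 ELISA read-out of MCP-1 after 24 h chemical dosing of a human umbilical vein endothelial cell/peripheral blood mononuclear cell co-culture stimulated with LPS. Gain or loss of signal fitted relative to DMSO controls.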

The nature of assay [9]: BSK_LPS_PGE2: BioMAP Diversity Plus: LPS Assay for Prostaglandin E2 (PGE2) Biomarker Activity (AID 2283082).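 As to AC50: secreted prostaglandin E2 measured by ELISA in LPS-stimulated co-culture.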 As to conditions: primary human HUVEC with PBMC; actives raise or lower the signal. The essentials:
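HUVEC plus human PBMC co-culture stimulated with LPS; secreted PGE2 quantified by ELISA 24 h after chemical dosing. Activity fitted bidirectionally against DMSO baseline; parallel SRB staining (0.1% SRB after 10% TCA fixation, 560 nm) flags overt cytotoxicity.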

Read-out in assay [10]: Macrophage colony-stimulating factor (MCSF), CSF1 (gene 1435)
The assay can be described thus: BSK_LPS_MCSF: BioMAP Diversity Plus: LPS Assay for Macrophage colony-stimulating factor (MCSF) Biomarker Activity (AID 2283083). As to conditions: primary human HUVEC with PBMC; actives raise or lower the signal. The essentials: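 HUVEC + PBMC co-culture (human primary), 24 h post-dose; M-CSF by ELISA; gain/loss of signal fitted bidirectionally vs DMSO baseline.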

Read-out in assay [11]: Tissue Factor, F3 (gene 2152)
As to the kind of experiment: BSK_LPS_TissueFactor: BioMAP Diversity Plus: LPS Assay for Tissue Factor Biomarker Activity (AID 2283084). Conditions: primary human HUVEC with PBMC; actives raise or lower the signal. The gist of the method: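 HUVEC/PBMC co-culture, LPS-activated; CD142 ELISA read 24 h post-dose; bidirectional curve fit vs DMSO negative control.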

Read-out in assay [12]: Vascular cell adhesion molecule 1 (VCAM1), VCAM1 (gene 7412)
The assay can be described thus: BSK_LPS_VCAM1: BioMAP Diversity Plus: LPS Assay for Vascular cell adhesion molecule 1 (VCAM1) Biomarker Activity (AID 2283086). Conditions: primary human HUVEC with PBMC; actives raise or lower the signal. The gist of the method:
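Human umbilical vein endothelial cells co-cultured with PBMC and stimulated with LPS; VCAM-1 measured by ELISA 24 h after dosing. Bidirectional curve fitting against DMSO baseline; cytotoxicity tracked in parallel by SRB total-protein staining.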

Read-out in the next assay: CD38, CD38 (gene 952)
The assay can be described thus: BSK_SAg_CD38: BioMAP Diversity Plus: SAg Assay for CD38 Biomarker Activity (AID 2283087). Conditions: primary human HUVEC with PBMC; actives raise or lower the signal. The essentials: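 Human HUVEC plus PBMC co-culture stimulated with superantigen; CD38 measured by ELISA 24 h after chemical dosing. Fluorescence read-out, bidirectional fit against DMSO; cytotoxicity tracked in parallel by SRB and Alamar Blue.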

Read-out in assay [13]: CD40, CD40 (gene 958)
As to the kind of experiment: BSK_SAg_CD40: BioMAP Diversity Plus: SAg Assay for CD40 Biomarker Activity (AID 2283088). Conditions: primary human HUVEC with PBMC; actives raise or lower the signal. The gist of the method: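 HUVEC/PBMC co-culture, 24 h post-dose; CD40 by ELISA, fluorescence intensity; bidirectional fit vs DMSO negative control.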

Read-out in a further assay: CD69, CD69 (gene 969)
The assay can be described thus: BSK_SAg_CD69: BioMAP Diversity Plus: SAg Assay for CD69 Biomarker Activity (AID 2283089). Conditions: primary human HUVEC with PBMC; actives raise or lower the signal. The essentials: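 ELISA, fluorescence read-out: CD69 on human umbilical vein endothelial cell + PBMC co-culture, 24 h post-dosing. Gain or loss of signal fitted bidirectionally against DMSO baseline.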

Read-out in assay [14]: Monocyte Chemoattractant Protein-1 (MCP1), CCL2 (gene 6347)
The assay can be described thus: BSK_SAg_MCP1: BioMAP Diversity Plus: SAg Assay for Monocyte Chemoattractant Protein-1 (MCP1) Biomarker Activity (AID 2283090). Conditions: primary human HUVEC with PBMC; actives raise or lower the signal. The essentials: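 MCP-1 levels in the endothelial–PBMC SAg co-culture were quantified by ELISA at 24 h post-dosing; both increases and decreases versus DMSO scored. Cytotoxicity monitored by SRB total protein in parallel cultures.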

Read-out in assay [15]: E-selectin (Homo sapiens) (UniProt P16581)
As to the kind of experiment: BSK_SAg_Eselectin: BioMAP Diversity Plus: SAg Assay for Eselectin Biomarker Activity (AID 2283091). Conditions: primary human HUVEC with PBMC; actives raise or lower the signal. The essentials: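 E-selectin ELISA readout at 24 h post-dosing in human umbilical vein endothelial cell/PBMC co-culture; gain or loss of signal fitted relative to DMSO baseline.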

Read-out in assay [16]: C-C motif chemokine 2 (Homo sapiens) (UniProt P13500)
As to the kind of experiment: BSK_KF3CT_MCP1: BioMAP Diversity Plus: KF3CT Assay for Monocyte Chemoattractant Protein 1 (MCP1/CCL2) Biomarker Activity (AID 2283073). Conditions: primary human keratinocytes with fibroblasts; actives raise or lower the signal. The gist of the method:
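KF3CT skin co-culture (keratinocytes/foreskin fibroblasts), 24 h post-dose; MCP-1 by ELISA; gain/loss of signal fit bidirectionally vs DMSO baseline.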

Read-out in assay [17]: Tumor necrosis factor (Homo sapiens) (UniProt P01375)
As to the kind of experiment: BSK_LPS_TNFa: BioMAP Diversity Plus: LPS Assay for Tumour Necrosis Factor alpha (TNFa) Biomarker Activity (AID 2283085). As to conditions: primary human HUVEC with PBMC; actives raise or lower the signal. The gist of the method:
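Human umbilical vein endothelial cells co-cultured with PBMC and stimulated with LPS. TNFa was measured by ELISA 24 h after chemical dosing, fitted bidirectionally relative to DMSO.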

Experimental findings from PubChem BioAssay (EPA / NIEHS) are described below.

Activity calls are given as the source filed them. The calls were made as follows: active = hit-call score of the fitted dose curve at least 0.9, where 1 is the maximum; inactive = score below 0.9.

Sequence of E-selectin (Homo sapiens) (P16581 whole entry, looked up): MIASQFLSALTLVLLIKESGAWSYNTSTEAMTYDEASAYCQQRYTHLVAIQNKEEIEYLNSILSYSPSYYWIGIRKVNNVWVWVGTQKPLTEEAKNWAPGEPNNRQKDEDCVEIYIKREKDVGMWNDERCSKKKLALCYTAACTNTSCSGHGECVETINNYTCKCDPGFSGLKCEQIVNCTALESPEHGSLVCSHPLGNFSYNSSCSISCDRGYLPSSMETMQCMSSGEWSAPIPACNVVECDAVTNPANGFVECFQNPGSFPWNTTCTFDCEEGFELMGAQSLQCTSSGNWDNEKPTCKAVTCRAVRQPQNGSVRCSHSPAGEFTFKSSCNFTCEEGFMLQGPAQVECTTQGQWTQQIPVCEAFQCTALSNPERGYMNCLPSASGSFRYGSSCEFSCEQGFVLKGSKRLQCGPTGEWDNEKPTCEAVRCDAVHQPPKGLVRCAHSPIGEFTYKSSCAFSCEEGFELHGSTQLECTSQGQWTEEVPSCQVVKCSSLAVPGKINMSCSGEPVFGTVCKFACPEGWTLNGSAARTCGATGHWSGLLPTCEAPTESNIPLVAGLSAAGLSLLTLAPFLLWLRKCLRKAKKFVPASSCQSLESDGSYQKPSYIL
Sequence of Tumor necrosis factor (Homo sapiens) (P01375 whole entry, looked up): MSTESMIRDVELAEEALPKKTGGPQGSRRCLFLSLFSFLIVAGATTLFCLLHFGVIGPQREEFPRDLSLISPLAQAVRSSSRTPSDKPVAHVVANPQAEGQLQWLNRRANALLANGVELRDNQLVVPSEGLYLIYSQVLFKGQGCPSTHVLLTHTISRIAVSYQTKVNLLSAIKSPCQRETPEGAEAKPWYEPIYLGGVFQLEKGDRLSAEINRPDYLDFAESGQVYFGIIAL

On to `C#C[C@]1(O)CC[C@H]2[C@@H]3CCC4=CC(=O)CC[C@@H]4[C@H]3CC[C@@]21CC`, for which the outcome is “inactive” in assay [1]; “inactive” in [2]; “inactive” in [3]; “inactive” in the assay with CD40, CD40 (gene 958) [4]; “inactive” in [5]; “inactive” in assay [6]. For the same compound, the outcome in [7] was “inactive”; in assay [8], “inactive”; in assay [11], “inactive”; in assay [12] it was “inactive”; with CD38, CD38 (gene 952), “inactive”; in the assay with CD40, CD40 (gene 958) [13], “inactive”. The outcome with CD69, CD69 (gene 969) is “inactive”; in [14], “inactive”; in [15], “inactive”. The concentration at half-maximal activity (AC50) in assay [9] is 2.43 µM (active); in assay [10], 14.5 µM (active).

On to `CCOC(=O)[C@H](C)Oc1ccc(Oc2nc3ccc(Cl)cc3o2)cc1`, for which the outcome in assay [1] is “inactive”; in assay [16], “inactive”; in assay [2], “inactive”; with CD40, CD40 (gene 958) [4], “inactive”; in [5] it was “inactive”; in assay [6], “inactive”. Further, the outcome in [7], in assay [8], in [10], in assay [11], in assay [17] and in assay [12] was inactive. Further, the outcome with CD40, CD40 (gene 958) [13] was “inactive”; with CD69, CD69 (gene 969), “inactive”; in assay [14], “inactive”; in assay [15], “inactive”. In addition, the AC50 was 8.85 µM (active) in assay [9] and 29.9 µM (active) in the assay with CD38, CD38 (gene 952).

For the compound `O=C(c1ccccc1)C1CCCCC1`, the outcome is “inactive” in assay [1]; “inactive” in [16]; “inactive” in assay [2]; “inactive” with CD40, CD40 (gene 958) [4]; “inactive” in [5]; “inactive” in assay [6]. Also, the outcome in assay [7], in assay [8], in assay [9], in assay [10], in [11] and in assay [12] was inactive. For the same compound, the outcome in the assay with CD38, CD38 (gene 952) was “inactive”; in the assay with CD40, CD40 (gene 958) [13] it was “inactive”; with CD69, CD69 (gene 969), “inactive”; in [14] it was “inactive”; in assay [15] it was “inactive”.

A word on the AC50: it is the concentration at which the activity in the assay is half-maximal.
